This is one part of a sample in which hits are shown more often than they occur.
Methyltransferases – Primary Screen for Target Class Profiling of Small Molecule Inhibitors of Methyltransferases; 25,000 compounds, 3.9% hits; purified enzyme, MTase-Glo SAH luminescence; stronger effect = lower value; calls only at 40 µM; call rule not given here
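Each enzyme was assayed with SAM and its substrate. SAH formation detected by MTase-Glo luminescence; single-point 40 uM screen[…].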
* = called active by the depositor; i = inactive; + = active, no number. On the % scale 0 is the no-effect control and ±100 the full control effect.

SMILES	Methyltransferases
CN1C(=O)c2cc(C(=O)NCc3ccccn3)nn2CC1(C)C(=O)NCc1ccccc1 (stereo not drawn)	i
O=C(CCc1nnc2n(CCc3ccccc3)c(=O)c3ccccc3n12)Nc1cccc(Cl)c1	i
COc1cc(/C=N\NC(=O)c2ccc3c(c2)OCO3)ccc1OCc1ccccc1	+
CCOC(=O)c1cc2n(n1)CC(C)(C(=O)NCc1ccc(C)cc1)N(CCc1cccs1)C2=O (stereo not drawn)	i
CC(C)(C)c1cc2n(n1)CC(C)(C(=O)NC1CCCCC1)N(Cc1ccc(Cl)cc1)C2=O (stereo not drawn)	i
COc1cc2nc(N3CCC(N4CCCCC4)CC3)nc(NC3CCCCCC3)c2cc1OC	+
NCC(O)(CS(=O)(=O)O)c1ccc(Cl)cc1 (stereo not drawn)	i
Cc1cc2c(C(C)C)c(O)c(O)c(C=O)c2c(O)c1-c1c(C)cc2c(C(C)C)c(O)c(O)c(C=O)c2c1O	+
CC1CCC(NC(=O)C2(C)Cn3c(ccc3-c3ccco3)C(=O)N2CCCN2CCCCC2)CC1 (stereo not drawn)	i
CCCn1c(=O)c2ccccc2n2c(SCC(=O)NCc3ccc(OC)cc3)nnc12	i
CC(C)OCCCNC(=O)c1ccc2c(=O)nc3c(-c4cccc(F)c4)n[nH]n3c2c1	i
CN(C)c1ccc(CNC(=O)CCCn2ccc3cc(S(=O)(=O)N4CCCC4)ccc32)cc1	i
N#C/C(=C\c1ccc(O)c(O)c1)C(=O)Nc1ccccc1	i
O=C(NCc1ccc2c(c1)OCO2)c1sc(=S)n2c1[nH]c(=O)c1ccc(Cl)cc12	+
COCCC1(CO)CCCN(C(=O)CCc2c(C)noc2C)C1 (stereo not drawn)	i
CC1CCCN1C(=O)c1cc(-c2ccc(C(F)(F)F)cc2)nc2c1cnn2C (stereo not drawn)	i
CCCCNC(=O)CCn1ccc2cc(S(=O)(=O)N3CCCCC3)ccc21	i
O=C1OCCC1CCC(=O)N1CCc2c(nc(-c3ccccc3)[nH]c2=O)C1 (stereo not drawn)	i
CC1=C(C(=O)OC2OC(COC3OC(CO)C(O)C(O)C3O)C(O)C(O)C2O)C(C)(C)CCC1 (stereo not drawn)	i
C[C@H](Nc1cc2c(-c3ccc4c(c3)OCO4)noc2cn1)c1ccccc1	+
CC1CCC(NC(=O)Cn2ccc3cc(S(=O)(=O)N4CCCC4)ccc32)CC1 (stereo not drawn)	i
CN1C(=O)c2cc(C(=O)NCc3ccc4c(c3)OCO4)nn2CC1(C)C(=O)NC1CCCC1 (stereo not drawn)	i
COc1ccc(C(=O)NCCn2c(C)cnc2-c2ccccc2)cn1	i
O=C1N(C2CCCCC2)C[C@H]2CN(S(=O)(=O)c3ccccc3)CCN12	i
CCCN1C(=O)c2cc3c(OC)ccc(OC)c3n2CC1(C)C(=O)NC1CCCC1 (stereo not drawn)	i
C=C1C(=O)O[C@@H]2/C=C(\CO)CC/C=C(/C=O)C[C@@H](O)[C@@H]12	+
Cc1ccc(Cn2c(=O)c3ccc(C(=O)NC(C)C)cc3n3c(=O)n(Cc4ccc(Cl)cc4)nc23)cc1	i
O=C(NCCCc1ccccc1)C1CN(C2CCCC2)C(=O)N1 (stereo not drawn)	i
CNS(=O)(=O)CCc1ccc2[nH]cc(C3CCN(C)CC3)c2c1	i

Assay outcomes deposited in PubChem by National Center for Advancing Translational Sciences (NCATS).
